According to PubChem BioAssay (NCI):
This is part of a sample that, as a whole, favours compounds with a hit. Of some 83,000 tested, about 20% had one in any assay.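 A percent growth of 40 corresponds to 60% growth inhibition; 0 means no net growth; -100 means all cells died. Active threshold: below 10.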 Values without a mark were called inactive. The source made the active and inactive calls.

The molecules below were run on M14 melanoma (assay: NCI-60 one-dose screen, 48 h (100 = growth as untreated, 0 = no growth, -100 = all killed)). Settings: 10 µM unless noted.

Going from `Cc1ccc(S(=O)(=O)NCCCNc2nccc(-c3c(-c4ccccc4)nc4sccn34)n2)cc1` to `Cc1ccc(Cn2c(-c3nonc3N)nc3ccccc32)cc1`, the growth rises from 30.5% to 66.4%.

Compared with `Cc1cc(-c2ccccc2)c(C)n1Cc1ccc(Cl)cc1`, `COc1ccc(Cn2c(SC)nc(=O)n(Cc3ccc(Cl)cc3)c2=O)cc1` is higher in growth: 17.7% for the first, 98.6% for the second.

Going from `CN(C)c1ccc(C2CC(c3ccccc3)=NN2/C=C2\SC(=O)NC2=O)cc1` (stereo unspecified) to `O=C(COc1ccccc1)N1N=C(c2ccc(Cl)cc2)CC1c1c[nH]c2ccccc12` (stereo unspecified), the growth falls from 93.7% to 83.1%.

Going from `C=C1C(=O)O[C@H]2[C@H]1CC/C(COC(=O)NCCc1ccc(OC)cc1)=C\CC[C@@]1(C)O[C@@H]21` to `C=C1C(=O)O[C@H]2[C@H](O)[C@@H](C)CCC/C(C)=C/CC[C@@]3(C)O[C@@H]3C[C@@H]12`, the growth rises from 25.1% to 92.8%.

Compared with `O=C1c2ccccc2C(=O)c2c1oc1oc3c(c(=O)c21)c(=O)n(-c1ccccc1)c1ccccc31`, `CC(=O)n1cc([C@H]2CC[C@H](c3cn(C(C)=O)c4ccccc34)c3c2[nH]c2ccccc32)c2ccccc21` is higher in growth: 44.7% for the first, 79.1% for the second.

Going from `CC1(C)OC2COC3(C(=O)O)OC(C)(C)OC3C2O1` (stereo unspecified) to `CC1=C(C#N)C(C)(C)C(C#N)=C(C)N1`, the growth rises from 99.9% to 102%.

Going from `COc1cc2nc(N3CCC[C@@H](NC4=CC(=O)c5ccccc5C4=O)C3)nc(N)c2cc1OC` to `COc1cc2nc(Cl)nc(NCCO)c2cc1OC`, the growth rises from 96.3% to 110%.

Going from `O=C(Nc1ccc(Cl)cc1)c1cc(-c2ccc(F)cc2)c2sc(=O)[nH]c2n1` to `COc1ccc(/C=C/C(=O)c2cc(OC)c(OC)c(OC)c2)cc1OCc1cn(Cc2ccc(F)cc2)nn1`, the growth rises from 13.9% to 87.7%.

Going from `Cc1cc(C)c(S(=O)(=O)N2CCN(c3cc4c(cc3F)c(=O)c(C(=O)O)cn4C3CC3)CC2)c(C)c1` to `CCOC(=O)C1=C(CSC(=S)N(C2CCCCC2)C2CCCCC2)N(C)C(=O)NC1c1ccccc1` (stereo unspecified), the growth falls from 63.5% to 56.9%.

First: O=C(CCC(=O)OC1CCCC1)OC1CCCC1
Second: CCN(C(=O)c1cc2ncccc2[nH]1)[C@H]1CCC[C@@H](NCc2cccc(F)c2)C1
The growth of the first is lower: 112% for the first, 113% for the second.

Molecule `CCCCCCCCCCCCCCCCC(Br)C(=O)O` (stereo unspecified) has a growth of 101%.

For `O=C(CCCn1c(=O)c2sc3ccccc3c2n2nnc(-c3ccccc3)c12)NCCc1cnc[nH]1`, the growth was -78.6% (active).
For `COc1cc(CNC(=O)CCSc2nc3ccccc3c(=O)n2Cc2cc(OC)c(OC)c(OC)c2)cc(OC)c1OC`, the growth was 6.56% (active).
With `CCN(CC)CCCC(C)N=c1cc(Nc2cc(=NC(C)CCCN(CC)CC)c3cc(OC)ccc3o2)oc2ccc(OC)cc12` (stereo unspecified) the growth was -87.9% (active).
For `O=C(CCCn1c2c(sc3ccccc32)c(=O)n2nnc(-c3ccccc3)c12)NCCc1cnc[nH]1`, the growth was -80.6% (active).
With `COc1ccc2c(c1)NC(=O)CN2c1nc(NC2CC2)nc2ccccc12` the growth was 6.86% (active).
